Giardia FBPA inh-1 – Giardia lamblia aldolase inhibition. purified Giardia FBPA. A8B2U2. actives 0.71% (n = 290,000). Potency, µM (highest dose often 59.6 µM), usual class: inhibitors. AID 2451; also: nearly all actives have a fitted effect of over 55% in size
Target sequence (A8B2U2 whole entry, looked up): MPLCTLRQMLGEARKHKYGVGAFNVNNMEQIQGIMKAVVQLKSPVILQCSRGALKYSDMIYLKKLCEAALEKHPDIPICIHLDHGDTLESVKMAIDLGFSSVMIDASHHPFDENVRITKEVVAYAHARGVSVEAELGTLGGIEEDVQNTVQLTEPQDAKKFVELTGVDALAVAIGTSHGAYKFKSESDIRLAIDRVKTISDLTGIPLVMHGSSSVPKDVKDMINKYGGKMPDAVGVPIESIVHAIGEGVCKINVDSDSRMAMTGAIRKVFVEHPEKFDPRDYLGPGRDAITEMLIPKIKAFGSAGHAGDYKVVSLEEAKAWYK
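40 nM FBPA preincubated 10 min at RT with compound (up to 57.5 uM final), then substrate plus GAPDH/TPI/NAD/arsenate coupling and diaphorase/resazurin added. Fluorescence read after 20 min at RT, 525/598 nm.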
Cruzain noTriton – blocks cruzain activity in detergent-free assay. P25779. purified cruzain, Z-FR-AMC fluorescence, no detergent. Potency, µM, hits mostly inhibitors. actives 2.3% (n = 200,000). AID 1476; also: nearly all actives have a fitted effect of over 40% in size
Target sequence (P25779 123-467 limits assumed): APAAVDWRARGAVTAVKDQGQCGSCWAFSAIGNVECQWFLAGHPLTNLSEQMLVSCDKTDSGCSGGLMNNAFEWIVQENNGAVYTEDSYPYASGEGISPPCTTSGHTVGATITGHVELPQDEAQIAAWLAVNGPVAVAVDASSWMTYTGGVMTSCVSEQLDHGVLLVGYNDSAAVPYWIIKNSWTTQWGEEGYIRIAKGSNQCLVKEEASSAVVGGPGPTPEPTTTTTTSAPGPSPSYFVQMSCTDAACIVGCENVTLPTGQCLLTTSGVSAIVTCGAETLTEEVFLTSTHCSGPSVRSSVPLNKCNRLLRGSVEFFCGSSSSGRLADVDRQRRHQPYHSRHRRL
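Detergent-free condition (0.00005% Triton X-100) in acetate buffer pH 5.5 with DTT. 1.5 nM enzyme and compound were pre-mixed 15 min, then 2 uM Z-FR-AMC substrate added; reaction progress from fluorescence change between first and third reads (60 s).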
Cruzain inh Det – cruzain (T. cruzi) inhibition with detergent; purified cruzain, Z-FR-AMC fluorescence, 0.01% Triton; Potency, µM, usual class: inhibitors; actives 0.43% (n = 200,000); also: nearly all actives have a fitted effect of over 40% in size
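Cysteine protease activity tested under reducing, mildly acidic conditions (100 mM sodium acetate pH 5.5, 5 mM DTT) plus 0.01% Triton X-100. Cruzain 1.5 nM; substrate Z-FR-AMC 2 uM; 15 min compound preincubation at room temperature.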
Giardia growth – Giardia lamblia growth inhibition. shares compounds with Giardia FBPA inh-1. Giardia lamblia trophozoite growth inhibition. Potency, µM (highest dose often 57.5 µM), hits mostly inhibitors. actives 5% (n = 1,500). AID 2785;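 also: trophozoites exposed to compound for 48 h at 37 °C; nearly all actives have a fitted effect of over 70% in size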
Mammalian tox – counter-screen for Giardia aldolase inhibitors: mammalian cell toxicity | shares compounds with Giardia FBPA inh-1 | mammalian cell viability counter-screen, qHTS | Potency, µM (series often up to 57.5 µM), most hits filed as inhibitors | actives 4% (n = 1,500);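 also: Chinese hamster ovary cells used as mammalian cytotoxicity surrogate; viability measured as cellular ATP by luminescence; compound exposure lasted 48 h before reading; nearly all actives have a fitted effect of over 60% in size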
Giardia FBPA inh-2 – confirmation of Giardia fructose-bisphosphate aldolase inhibitors; shares compounds with Giardia FBPA inh-1; purified Giardia aldolase enzyme activity, qHTS; Potency, µM (titrated, usually from 57.5 µM), usual class: inhibitors; actives 5% (n = 1,500); also: nearly all actives have a fitted effect of over 45% in size
Rabbit FBPA inh – blocks rabbit muscle aldolase in Giardia aldolase selectivity test. shares compounds with Giardia FBPA inh-1. Rabbit muscle FBPA enzyme inhibition, selectivity counter-screen. Potency, µM (series often up to 57.5 µM), usual class: inhibitors. AID 2794. actives 4% (n = 1,500); also: nearly all actives have a fitted effect of over 60% in size
GAPDH coupling – counter-screen for Giardia aldolase inhibitors: GAPDH coupling enzyme; shares compounds with Giardia FBPA inh-1; GAPDH coupling enzyme counterscreen, biochemical, qHTS; Potency, µM (series often up to 57.5 µM), most hits filed as inhibitors; actives 6% (n = 1,500); AID 2795; also: nearly all actives have a fitted effect of over 55% in size
A number is an active result; n = inactive; u = inconclusive; x = no result given; ! = not active in a repeat; [ ] = dose if it differs, or a comment. The full list was thinned out, with hits kept by preference. Calls follow the shape of the dose curve; as a rule, active = well fitted curve in the direction sought with a large enough effect; inconclusive = small, poorly fitted or top-dose-only effect, or another doubt; inactive = no such curve, though single readings can be large; an effect the other way counts as inactive or inconclusive.

SMILES	Giardia FBPA inh-1	Cruzain noTriton	Cruzain inh Det	Giardia growth	Mammalian tox	Giardia FBPA inh-2	Rabbit FBPA inh	GAPDH coupling
COc1ccc2c(c1)-c1nc(NC(=O)c3ccc(C)cc3)sc1CC2	x	u	n	x	x	x	x	x
Cc1ccccc1NC(=O)CCn1nc(-c2ccccc2)c2ccccc2c1=O	x	n	n	x	x	x	x	x
COc1ccc2c(c1)C(=O)[C@@H](OC(=O)NCCOc1ccccc1)[C@H](c1ccc(OC)c(Br)c1)O2	n	n	n	x	x	x	x	x
Cc1c(N=Nc2c(O)[nH]c(=O)[nH]c2=O)c(=O)n(-c2ccccc2)n1C	15.8µM	x	x	n[10.4 µM]	n	n	n	n
Cc1cccc(C2=NN(c3ccccc3)[C@@H](C(=O)N3CCOC3=O)[C@@H]2c2ccccc2)c1	n	u	n	x	x	x	x	x
Cc1ccc(NC(=S)Nn2cnnc2)c(C)c1	12.6µM	x	x	n	n	n	n	n
O=C1c2ccccc2C(=O)N1C[C@]1(C(=O)O)NCCS1(=O)=O	x	n	n	x	x	x	x	x
COc1ccc(CN2CCNCC2)c(OC)c1OC	22.4µM!	n	n	n[10.4 µM]	n	n	n	n
CCOC(=O)c1c(NC(=O)C2CCCN(S(=O)(=O)c3ccccc3)C2)sc2c1CCCC2 (stereo not drawn)	n	u	n	x	x	x	x	x
Cc1c(N=Nc2c(O)n(-c3ccc(Br)cc3)c(=O)[nH]c2=O)c(=O)n(-c2ccccc2)n1C	15.8µM	x	x	u	n	n	n	n
COC(=O)C(C)Sc1n[nH]c(=S)s1 (stereo not drawn)	u	n	n	x	x	x	x	x
CC(C)(C)c1ccc(N2C[C@@H](COc3ccc(C(=O)O)cc3)CC2=O)cc1	n	x	x	x	x	x	x	x
COc1cc2c(cc1OC)C(COc1ccc3c(C)cc(=O)oc3c1)N(C(=O)c1ccccc1F)CC2 (stereo not drawn)	x	u	n	x	x	x	x	x
CC(=O)NCc1nc2cccnc2n1Cc1ccccc1	x	n	n	x	x	x	x	x
CCN(CC)S(=O)(=O)c1ccc(C(=O)Nc2nnc(COC)o2)cc1	17.7µM	x	x	n	n	n	n	n
CCOC(=O)c1c(C)[nH]c(C(=O)CSc2ccccc2)c1C	n	u	n	x	x	x	x	x
O=C(Nc1cccc(Cl)c1N1CCCCC1)c1ccc2c(c1)OCCO2	n	n	n	x	x	x	x	x
CC1=NOC(=O)/C1=C\c1ccc(-c2cccc(Cl)c2)o1	n	u	n	x	x	x	x	x
CCN(CC)S(=O)(=O)c1ccc(C(=O)Nc2nnc(CSC)o2)cc1	15.8µM	x	x	17.8µM	n	n	n	n
CN(C)S(=O)(=O)c1ccc(C(=O)Nc2nnc(-c3ccco3)o2)cc1	6.29µM	x	x	n	n	n	n	n
Cc1ccc(NC(=S)NC(=O)c2ccc(F)cc2)cc1S(=O)(=O)Nc1ccccc1Cl	n	u	n	x	x	x	x	x
Cc1c(C(=O)O)c(C(=O)O)nc2ccc(N3CCOCC3)cc12	11.2µM	x	x	n	n	u	n	u
O=C(Nc1n[nH]c(=S)s1)c1ccco1	7.08µM	x	x	n	n	39.8µM	n	n
CCCC(C)c1nnc(NC(=O)c2cc(C(=O)OC)cc([N+](=O)[O-])c2)s1 (stereo not drawn)	17.7µM	n	n	u	n	n	n	n
Cc1ccc(/C=N/NC(=O)NC2CCCCC2)o1	n	x	x	x	x	x	x	x
SMILES	Giardia FBPA inh-1	Cruzain noTriton	Cruzain inh Det	Giardia growth	Mammalian tox	Giardia FBPA inh-2	Rabbit FBPA inh	GAPDH coupling
Cc1nc2cccc([N+](=O)[O-])c2n1CCCN(C)C	x	n	n	x	x	x	x	x
COc1cccc(CC(=O)N2CCc3nc(-c4ccccc4)c4c(c3C2)CO[C@@H](C)C4)c1	n[12.9 µM]	x	x	x	x	x	x	x
COCCn1c(NC(=S)NC(=O)C2CC2)cc(=O)[nH]c1=O	7.06µM	x	x	n	n	n	n	n
Cc1cc2c(nc1C)CCCCN2C[C@H](C)O/N=C1/[C@H]2O[C@@H]2[C@@H](O)[C@H]2[C@H]1CCn1c(=O)n(-c3ccccc3)c(=O)n12	n[12.9 µM]	x	x	x	x	x	x	x
O=[N+]([O-])c1ccccc1/C=C/C=N/Nc1nc(N2CCCCC2)nc(N2CCCCC2)n1	n	x	x	x	x	x	x	x
CC(C)n1c(=O)[nH][nH]c1=S	17.7µM	x	x	n[10.4 µM]	n	n	31.6µM	n
COc1cc(OC)c(OC)cc1C=O	n	n	n	x	x	x	x	x
Cc1ccc(-c2nc3ccccc3n2C)o1	n	n	n	x	x	x	x	x
CC[C@H]1CN(C)[C@H]2Cc3c([nH]c4ccccc34)C(=O)C[C@H]1[C@H]2C(=O)OC	x	n	n	x	x	x	x	x
C(=N\Nc1nc2ccccc2s1)/c1ccc2c(c1)OCO2	n	n	n	x	x	x	x	x
COCCCn1c(=O)c2ccccc2n2c(=S)[nH]nc12	7.08µM	x	x	n	n	n	n	n
O=c1[nH][nH]c(=S)n1-c1ccccc1C(F)(F)F	17.7µM	x	x	u	n	n	n	n
Cc1ccc2nc(-c3ccc(Cl)c(NC(=O)c4ccc5c(c4)OCCO5)c3)oc2c1	x	n	n	x	x	x	x	x
Cc1cc(Nc2cccc(Br)c2)n2c(nc3ccccc32)c1C#N	x	n	n	x	x	x	x	x
COc1ccc(NC(=O)C2CCN(S(=O)(=O)c3c(C)noc3/C=C/c3cccs3)CC2)cc1	x	n	n	x	x	x	x	x
Cc1ccc(NC(=S)N2CCOCC2)cc1	n	n	n	x	x	x	x	x
O=[N+]([O-])c1ccc(/C=N/Nc2nc(N3CCCCC3)nc(N3CCCCC3)n2)cc1	n	x	x	x	x	x	x	x
Cc1ccc2[nH]c(=O)c(CN(Cc3nnnn3Cc3ccccc3)C3CCCC3)cc2c1	n	n	n	x	x	x	x	x
O=C(CC(NCc1ccccn1)C(=O)O)Nc1ccccc1Cl (stereo not drawn)	6.29µM	x	x	u	n	n	n	n
CCOC(=O)c1ccc(NC(=O)c2ccc(NC(=O)c3ccccc3)cc2)cc1	n	n	n	x	x	x	x	x
NC(=O)NCCS[C@H]1CCCC[C@@H]1O	x	n	n	x	x	x	x	x
COC(=O)C1=C(O)/C(=C\c2cc(C)n(-c3ccc(F)cc3)c2C)N=C1C	15.8µM	x	x	n[10.4 µM]	n	n	n	n
N#Cc1c(NC(=O)COC(=O)c2ccc(F)cc2)sc2c1CCC2	n	u	n	x	x	x	x	x
O=C(CNCc1ccccn1)Nc1cc(C(F)(F)F)ccc1N1CCOCC1	15.8µM	x	x	u	n	n	n	n
O=C(NNC(=O)c1cc(-c2cccnc2)nc2ccccc12)Nc1ccc(Cl)cc1	n	x	x	x	x	x	x	x
COc1cc2c(cc1OC)C1N(CC2)C(=O)CCC12C(=O)CCCC2=O (stereo not drawn)	n	n	n	x	x	x	x	x
Cc1ccc(C)c(NS(=O)(=O)c2ccc3oc(=O)ccc3c2)c1	n	x	x	x	x	x	x	x
COC(=O)C1=C(C)N(Cc2ccccc2)[C@]23O[C@](C(=O)OC)(C(=O)N2C1c1ccccc1)C(c1ccccc1)C3C(=O)c1ccccc1 (stereo partly drawn)	n[12.9 µM]	x	x	x	x	x	x	x
